Experiment in all cases: qHTS profiling for inhibitors of Plasmodium falciparum proliferation (AID 504749); also: nearly all actives have a fitted effect of over 60% in size
Common to all, as to conditions: P. falciparum in erythrocytes, SYBR Green DNA, 72 h; series mostly up to 28.7 µM
(In general: Quantitative high-throughput screening tests each substance at several concentrations.)

For assay [1], the system named is ATS95. The procedure, abridged: (§1)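 Fluorescence of SYBR Green-bound parasite DNA, read at 485/535 nm, served as the growth measure. Infected erythrocytes were cultured with compound 72 h; artemisinin (0.29 uM) and DMSO wells defined the normalization range.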
In assay [2] the test system is C2A. The procedure, abridged: as §1
Assay [3] concerns CP217. In a few lines:
as §1

The test system of assay [4] is CP237. The procedure, abridged: as §1
Assay [5] has as its system CP238. The procedure, abridged: as §1
The subject of assay [6] is CP250. In a few lines:
as §1

The subject of assay [7] is CP252. The procedure, abridged:
as §1

Assay [8] concerns CP256. The procedure, abridged: as §1
The test system of assay [9] is CP262. In a few lines: as §1
Assay [10] has as its system CP265. In a few lines: as §1
Assay [11] has as its system CP266. The procedure, abridged: as §1
For assay [12], the system named is CP268. The procedure, abridged:
as §1

Assay [13] deals with CP269. In a few lines:
as §1

For assay [14], the system named is CP325. The procedure, abridged:
as §1

Assay [15] concerns CP329. In a few lines: as §1
Assay [16] relates to Dd2. In a few lines:
as §1

Assay [17] concerns ECU. In a few lines: as §1
The test system of assay [18] is GB4. The procedure, abridged:
as §1

Assay [19] relates to P93_24. The procedure, abridged: as §1
Assay [20] relates to SC27B. The procedure, abridged:
as §1

Results filed as inconclusive are left out. The source made the active and inactive calls. Calls follow the shape of the dose curve; as a rule, active = well fitted inhibition curve with a large enough effect; inconclusive = small, poorly fitted or top-dose-only effect; inactive = flat fitted curve, though single readings scatter.
Potency is read from the fitted curve at half-maximal effect.

With `C/C1=C2/[N-]C(C(CC(N)=O)[C@@]2(C)CCC(=O)NCC(C)OP(=O)([O-])O[C@H]2[C@@H](O)[C@@H](n3cnc4cc(C)c(C)cc43)O[C@@H]2CO)[C@]2(C)N=C(/C(C)=C3N=C(/C=C4N=C1C(CCC(N)=O)C\4(C)C)[C@@H](CCC(N)=O)[C@]\3(C)CC(N)=O)[C@@H](CCC(N)=O)[C@]2(C)CC(N)=O.CC(=O)O.[Co]` (stereo not given in full), the Potency result in assay [1], in [2], in [3], in assay [4], in assay [5] and in [6] was “inactive” each time. The Potency entry in assay [7], in assay [8], in assay [9], in assay [10], in assay [11] and in assay [12] was “inactive” throughout. The Potency result in [13], in assay [14], in [15], in assay [16], in assay [17] and in assay [18] was “inactive” each time. Moreover, the Potency result in [19] and in assay [20] was “inactive” in each case.

For the compound `CO[C@H]1OC2O[C@@]3(C)CC[C@H]4[C@H](C)CC[C@@H]([C@H]1C)[C@@]24OO3` (stereo not given in full), the Potency in assay [1] was 25.1 nM (active); in [2], 35.5 nM (active); in assay [3] it was 31.6 nM (active); in [4], 15.8 nM (active); in assay [5], 22.4 nM (active); in assay [6] it was 63.1 nM (active). Also, the Potency was 31.6 nM (active) in [7]; 12.6 nM (active) in [8]; 33.8 nM (active) in assay [9]; 3.2 nM (active) in assay [10]; 67.5 nM (active) in [11]; 21.3 nM (active) in [12]. Moreover, the Potency is 21.3 nM (active) in [13]; 15.1 nM (active) in assay [14]; 60.1 nM (active) in assay [15]; 7.1 nM (active) in [16]; 15.8 nM (active) in [17]; 13.5 nM (active) in assay [18]. For the same compound, the Potency in assay [19] is 10 nM (active); in assay [20], 14.1 nM (active).

As for `C=C1[C@@H]2CC[C@H](C2)C1(C)C`, the Potency result in [1], in [2], in assay [3], in assay [4], in [5] and in [6] was “inactive” each time. Besides, the Potency result in assay [7], in [8], in assay [9], in assay [10], in assay [11] and in [12] was “inactive” throughout. The Potency result in assay [13], in assay [14], in assay [15], in assay [16], in assay [17] and in assay [18] was “inactive” in each case. Further, the Potency entry in [19] and in assay [20] was “inactive” in each case.

Take `C[C@]12CC[C@@H]3c4ccc(O)cc4CC[C@H]3[C@@H]1C[C@H](O)C2O` (stereo not given in full): the Potency entry in assay [1], in assay [2], in [3], in assay [4], in assay [5] and in [6] was “inactive” throughout. Moreover, the Potency result in assay [7], in assay [8], in assay [9], in [10], in [11] and in assay [12] was “inactive” in each case. The Potency result in assay [13], in assay [14], in assay [15], in assay [16], in assay [17] and in assay [18] was “inactive” throughout. Besides, the Potency result in [19] and in assay [20] was “inactive” in each case.

For the compound `OCC1O[C@H](O[C@H]2C(O)C(O)C(O)O[C@@H]2CO)C(O)C(O)C1O` (stereo not given in full), the Potency result in assay [1], in [2], in assay [3], in [4], in [5] and in assay [6] was “inactive” in each case. For the same compound, the Potency entry in [7], in assay [8], in [9], in [10], in assay [11] and in [12] was “inactive” in each case. Further, the Potency result in assay [13], in assay [14], in assay [15], in assay [16], in [17] and in assay [18] was “inactive” each time. Moreover, the Potency result in assay [19] and in assay [20] was “inactive” in each case.

Turning to `CC1(C)SC2C(NC(=O)C(C(=O)O)c3ccccc3)C(=O)N2C1C(=O)O` (stereo not given), the Potency entry in assay [1], in assay [2], in assay [3], in assay [4], in assay [5] and in assay [6] was “inactive” each time. In addition, the Potency result in assay [7], in [8], in assay [9], in assay [10], in assay [11] and in assay [12] was “inactive” throughout. Besides, the Potency result in [13], in [14], in [15], in assay [16], in [17] and in assay [18] was “inactive” throughout. The Potency result in assay [19] and in assay [20] was “inactive” in each case.

Consider `CC(=O)OCC(=O)[C@@]1(O)CCC2C3C[C@H](C)C4=CC(=O)C=CC4(C)C3C(O)CC21C` (stereo not given in full), for which the Potency result in assay [1], in assay [2], in assay [3], in assay [4], in assay [5] and in assay [6] was “inactive” in each case. For the same compound, the Potency entry in assay [7], in assay [8], in [9], in assay [10], in assay [11] and in assay [12] was “inactive” each time. For the same compound, the Potency result in [13], in assay [14], in assay [15], in [16], in assay [17] and in assay [18] was “inactive” each time. In addition, the Potency result in assay [19] and in [20] was “inactive” each time.

As for `O=C(OC[C@@H]1O[C@@](O)(COC(=O)c2cccnc2)[C@H](OC(=O)c2cccnc2)[C@H]1OC(=O)c1cccnc1)c1cccnc1`, the Potency result in [1], in [2], in assay [3], in assay [4], in assay [5] and in [6] was “inactive” throughout. In addition, the Potency entry in assay [7], in assay [8], in assay [9], in assay [10], in assay [11] and in assay [12] was “inactive” throughout. The Potency entry in [13], in assay [14], in [15], in [16], in assay [17] and in assay [18] was “inactive” each time. Also, the Potency result in assay [19] and in [20] was “inactive” each time.

Turning to `CC(=O)N[C@H]1[C@H](O[C@@H]2c3ccc(c(Cl)c3)Oc3cc4cc(c3O[C@@H]3O[C@H](CO)[C@@H](O)[C@H](O)C3C)Oc3ccc(cc3Cl)C[C@H]3NC(=O)[C@@H](N)c5ccc(O)c(c5)Oc5cc(O)cc(c5)[C@H](NC3=O)C(=O)N[C@H]4C(=O)N[C@H]3C(=O)N[C@@H]2C(=O)N[C@@H](C(=O)O)c2cc(O)cc(O[C@H]4O[C@H](CO)[C@@H](O)C(O)[C@@H]4O)c2-c2cc3ccc2O)O[C@H](CO)[C@@H](O)[C@@H]1O` (stereo not given in full), the Potency result in assay [1], in assay [2], in assay [3], in assay [4], in assay [5] and in [6] was “inactive” in each case. Moreover, the Potency result in assay [7], in [8], in [9], in [10], in assay [11] and in assay [12] was “inactive” in each case. Further, the Potency entry in assay [13], in assay [14], in assay [15], in assay [16], in assay [17] and in assay [18] was “inactive” throughout. Besides, the Potency result in assay [19] and in [20] was “inactive” each time.

As for `NC(=O)NC(CCC(=O)O)C(=O)O` (stereo not given), the Potency entry in [1], in assay [2], in [3], in [4], in [5] and in assay [6] was “inactive” in each case. Further, the Potency entry in assay [7], in [8], in assay [9], in assay [10], in [11] and in [12] was “inactive” throughout. Moreover, the Potency entry in assay [13], in assay [14], in assay [15], in assay [16], in [17] and in assay [18] was “inactive” throughout. Besides, the Potency entry in assay [19] and in assay [20] was “inactive” each time.

`Cc1ccccc1N1C(=O)c2cc(N)ccc2N/C1=C\F`: the Potency entry in [1], in assay [2], in [3], in assay [4], in [5] and in [6] was “inactive” each time. The Potency result in assay [7], in assay [8], in assay [9], in assay [10], in [11] and in assay [12] was “inactive” each time. Moreover, the Potency result in [13], in assay [14], in assay [15], in [16], in assay [17] and in assay [18] was “inactive” in each case. The Potency entry in assay [19] and in assay [20] was “inactive” in each case.

With `COc1cc2c(cc1O)CCN[C@@]21CS[C@H]2c3c(OC(C)=O)c(C)c4c(c3C(COC1=O)N1C2C2c3c(cc(C)c(OC)c3O)CC([C@@H]1O)N2C)OCO4` (stereo not given in full), the Potency is 0.9 nM (active) in [1]; 2.8 nM (active) in assay [2]; 3.2 nM (active) in assay [3]; 0.9 nM (active) in assay [4]; 0.9 nM (active) in [5]; 4 nM (active) in assay [6]. Besides, the Potency was 2.5 nM (active) in assay [7]; 5.6 nM (active) in assay [8]; 0.5 nM (active) in assay [9]; 4.5 nM (active) in assay [10]; 1.5 nM (active) in assay [11]; 0.5 nM (active) in assay [12]. The Potency in assay [13] is 0.5 nM (active); in [14], 0.5 nM (active); in [15], 0.5 nM (active); in assay [16] it was 1 nM (active); in assay [17] it was 0.8 nM (active); in [18], 0.2 nM (active). Moreover, the Potency was 0.9 nM (active) in [19] and 0.8 nM (active) in assay [20].

(Values after PubChem BioAssay (NCATS).)
